Data: PubChem BioAssay (Tox21)
Inconclusive results are not listed. Active and inactive are the calls of the source. Unless noted, calls follow the shape of the full dose curve.

Assays:
[1] = Nuclear factor erythroid 2-related factor 2/antioxidant responsive element (Nrf2/ARE) small molecule agonists: qHTS cell viability counter screen in human keratinocytes (AID 1919968; active = well fitted curve in the direction sought with a large enough effect in the repeat runs; an effect the other way counts as inactive or inconclusive; also: nearly all actives have a fitted effect of over 55% in size; also: potency is read from the fitted curve at half-maximal effect)
Summary of the method: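 In human HaCaT keratinocytes stably expressing an ARE-driven luciferase, compound exposure lasted 23 h at 37 C under 5% CO2. Viable cells are quantified with a protease-based fluorogenic reagent (CellTiter-Fluor) read 1 h after addition.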

[2] = Nuclear factor erythroid 2-related factor 2/antioxidant responsive element (Nrf2/ARE) small molecule agonists: luciferase reporter gene qHTS assay in human keratinocytes (AID 1919969); also: nearly all actives have a fitted effect of over 35% in size
[3] = target: Gonadotropin-releasing hormone receptor (Homo sapiens) (UniProt P30968); test: Human gonadotropin-releasing hormone receptor (GnRHR) small molecule agonists, calcium flux assay in GnRHR-HEK293 cells (AID 1920063); also: nearly all actives have a fitted effect of over 35% in size
Summary of the method: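 Intracellular calcium rise is the read-out: engineered human GnRHR HEK293 cells, dye-loaded, are exposed to DMSO-dissolved compounds and fluorescence at Ex/Em 480/540 is tracked for 3 min.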

[4] = target: KiSS-1 receptor (Homo sapiens) (UniProt Q969F8); test: Human kisspeptin (KISS1R) small molecule agonists, calcium flux assay in KISS1R-HEK293 cells (AID 1920064; active = well fitted curve in the direction sought with a large enough effect in the repeat runs; an effect the other way counts as inactive or inconclusive)
Summary of the method: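 Concentration-response testing used 15 concentrations in triplicate on human KISS1R-expressing HEK293 cells. Calcium-dependent fluorescence (Ex/Em 480/540) was followed kinetically for 3 min after compound transfer.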

[5] = G protein-coupled receptor (GPCR) small molecule agonists, calcium flux assay: HEK293 wild type cell line counter screen (AID 1920065)
Summary of the method: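 Fluorescence intensity signals activation. After overnight (18 h) culture and a 1 h calcium dye load at 37 C, compounds are added by pin tool and the plate read at 480/540 nm for 3 min in 1 s steps.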

[6] = p53 small molecule agonists, cell-based qHTS assay with human liver microsomes: qHTS cell viability counter screen (AID 1963579); also: nearly all actives have a fitted effect of over 45% in size; also: potency is read from the fitted curve at half-maximal effect
Summary of the method: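 Cytotoxicity counter screen: p53RE-bla, 4,000 cells/well; 5 h settle, 37 C/5% CO2; cpd + HLM 0.5 mg/mL + NADPH 0.5 mg/mL (final); 16 h, 37 C; CellTiter-Glo, 30 min RT, luminescence.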

[7] = p53 small molecule agonists, cell-based qHTS assay: qHTS cell viability counter screen (AID 1963581); also: nearly all actives have a fitted effect of over 45% in size
Summary of the method: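 Luminescence from CellTiter-Glo, reflecting ATP content, serves as the cytotoxicity measure; it is taken after the 2 h reporter substrate step in HCT-116 p53RE-bla cells dosed for 16 h at 37 C.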

[8] = target: 5-hydroxytryptamine receptor 2A (Homo sapiens) (UniProt P28223); test: 5-hydroxytryptamine receptor 2A (HTR2A) small molecule antagonists, cell-based qHTS assay (AID 1963586); also: nearly all actives have a fitted effect of over 45% in size
Summary of the method: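 CHO cells stably expressing human HTR2A were plated for 18 h at 37 C, then loaded with calcium dye for 1 h. Compounds were preincubated 5 min at room temperature before DOI (4 nM solution) was added. Kinetic fluorescence was read for 3 min.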

[9] = target: 5-hydroxytryptamine receptor 2A (Homo sapiens) (UniProt P28223); test: 5-hydroxytryptamine receptor 2A (HTR2A) small molecule agonists, cell-based qHTS assay (AID 1963587); also: nearly all actives have a fitted effect of over 30% in size
Summary of the method: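 CHO cells stably expressing human HTR2A, plated 18 h, loaded with calcium dye 1 h at 37 C. Agonist mode: compounds added and intracellular calcium fluorescence recorded kinetically for 2 min at 1 sec intervals.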

[10] = target: Muscarinic acetylcholine receptor M1 (Homo sapiens) (UniProt P11229); test: Cholinergic receptor muscarinic 1 (CHRM1) small molecule antagonists, cell-based qHTS assay (AID 1963588); also: nearly all actives have a fitted effect of over 40% in size; also: potency is read from the fitted curve at half-maximal effect
Summary of the method: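 Compounds were tested at 15 concentrations in three independent runs. Dye-loaded CHRM1-CHO cells were exposed 5 min at room temperature before stimulation by acetylcholine added at 50nM. Intracellular calcium was read kinetically on FDSS for 3 min.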

[11] = target: Muscarinic acetylcholine receptor M1 (Homo sapiens) (UniProt P11229); test: Cholinergic receptor muscarinic 1 (CHRM1) small molecule agonists, cell-based qHTS assay (AID 1963589); also: nearly all actives have a fitted effect of over 35% in size; also: potency is read from the fitted curve at half-maximal effect
Summary of the method: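 Fluorescent calcium dye reports M1 activation in stably transfected CHO cells. Compounds, 15 concentrations, added after 1 h dye loading at 37 C; kinetic reading at 1 sec intervals.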

[12] = cAMP Responsive Elements (CRE) small molecule agonists, cell-based qHTS assay (AID 1963590)
Summary of the method: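 Compound exposure lasted 3 h at 37 C/5% CO2 in CRE-bla HEK 293T cells grown in assay medium with 10% dialyzed FBS and 25 mM HEPES. Reporter signal came from LiveBLAzer B/G FRET substrate, 2 h, room temperature.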

[13] = cAMP Responsive Elements (CRE) small molecule antagonists, cell-based qHTS assay (AID 1963591; active = well fitted inhibition curve with a large enough effect in the signal ratio in the repeat runs, not every such curve was filed as active; the % refers to the signal ratio)
Summary of the method: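 Stimulation used NKH477 at a final 0.25 uM for 3 h in compound-treated CRE-bla HEK293T cells, seeded 18 h beforehand. Reporter activity was measured with LiveBLAzer B/G FRET substrate after 2 h at room temperature.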

[14] = target: Beta-2 adrenergic receptor (Homo sapiens) (UniProt P07550); test: Adrenergic beta2 receptor (ADRB2) small molecule antagonists, cell-based qHTS assay (AID 1963592); also: series mostly up to about 92 µM; nearly all actives have a fitted effect of over 50% in size
Summary of the method: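 Assay format: CHO-ADRB2 cells, 18-20hr seeding at 37C/5% CO2, then compound plus 1nM isoproterenol agonist mix for 0.5hr RT. Homogeneous time-resolved fluorescence cAMP detection after 1hr, expressed as 665/615 nm ratio.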

[15] = target: Beta-2 adrenergic receptor (Homo sapiens) (UniProt P07550); test: Adrenergic beta2 receptor (ADRB2) small molecule agonists, cell-based qHTS assay (AID 1963593);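 also: CHO cells stably overexpressing human ADRB2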
Summary of the method: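 CHO cells stably over-expressing ADRB2 were plated overnight at 37C, then dosed with compounds plus a stimulation mix containing 100uM IBMX and 25uM Ro-20-1724 for 0.5hr at room temperature. cAMP was measured by HTRF competition, 1hr.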

[16] = target: D(2) dopamine receptor (Homo sapiens) (UniProt P14416); test: Dopamine D2 receptor (DRD2) small molecule agonists, cell-based qHTS assay (AID 1963594); also: nearly all actives have a fitted effect of over 35% in size
Summary of the method: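 HEK293 cells stably expressing human DRD2, pre-treated with PDE inhibitor Ro20-1724 (0.1 mM final) and compound 10 min at room temperature, then stimulated with NKH477 (200nM […]) for 30 min. cAMP read by HTRF (665/620 nm).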

[17] = target: D(2) dopamine receptor (Homo sapiens) (UniProt P14416); test: Dopamine D2 receptor (DRD2) small molecule antagonists, cell-based qHTS assay (AID 1963595; active = well fitted inhibition curve with a large enough effect in the signal ratio in the repeat runs, with a control signal flat; the % refers to the signal ratio)
Summary of the method: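 Stable D2 receptor HEK293 line, 24 h after seeding. Compound preincubated 10 min, then quinpirole (12 nM) with forskolin analogue NKH477 (200 nM), 30 min, room temperature. Detection by time-resolved FRET of cAMP.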

[18] = p53 small molecule agonists, cell-based qHTS assay with rat liver microsomes: qHTS cell viability counter screen (AID 1963580); also: nearly all actives have a fitted effect of over 45% in size
Summary of the method: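 After the beta-lactamase ratio was read, CellTiter-Glo was added to the same wells and luminescence measured at 30 min; cells had been treated 16 h at 37 C with compounds, rat liver microsomes and NADPH (0.5 mg/mL final each).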
% is scaled to controls: 0 for no effect and ±100 for the full control effect.

5-hydroxytryptamine receptor 2A (Homo sapiens), sequence (P28223 whole entry, looked up): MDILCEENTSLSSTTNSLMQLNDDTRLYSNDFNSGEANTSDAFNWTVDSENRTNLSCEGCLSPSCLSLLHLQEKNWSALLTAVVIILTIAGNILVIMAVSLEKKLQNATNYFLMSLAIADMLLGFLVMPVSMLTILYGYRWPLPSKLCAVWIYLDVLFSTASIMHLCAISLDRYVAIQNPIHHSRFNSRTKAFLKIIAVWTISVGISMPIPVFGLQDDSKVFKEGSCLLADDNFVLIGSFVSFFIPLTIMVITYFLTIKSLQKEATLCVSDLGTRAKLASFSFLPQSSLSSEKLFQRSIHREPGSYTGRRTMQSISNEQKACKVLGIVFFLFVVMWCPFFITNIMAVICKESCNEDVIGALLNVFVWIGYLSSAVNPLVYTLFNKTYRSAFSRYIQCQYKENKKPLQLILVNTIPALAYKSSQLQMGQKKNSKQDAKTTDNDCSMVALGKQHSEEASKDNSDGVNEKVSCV
KiSS-1 receptor (Homo sapiens), sequence (Q969F8 whole entry, looked up): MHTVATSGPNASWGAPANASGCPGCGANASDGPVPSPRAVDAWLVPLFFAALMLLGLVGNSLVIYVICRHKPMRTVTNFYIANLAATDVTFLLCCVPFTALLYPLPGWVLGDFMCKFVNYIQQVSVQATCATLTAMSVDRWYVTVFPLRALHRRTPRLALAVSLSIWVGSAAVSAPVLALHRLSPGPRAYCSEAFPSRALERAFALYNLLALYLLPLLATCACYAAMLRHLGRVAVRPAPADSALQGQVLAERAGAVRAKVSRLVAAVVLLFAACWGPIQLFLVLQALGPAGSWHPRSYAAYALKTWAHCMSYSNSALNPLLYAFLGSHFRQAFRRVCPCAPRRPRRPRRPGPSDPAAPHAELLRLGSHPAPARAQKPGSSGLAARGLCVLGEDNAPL
Gonadotropin-releasing hormone receptor (Homo sapiens), sequence (P30968 whole entry, looked up): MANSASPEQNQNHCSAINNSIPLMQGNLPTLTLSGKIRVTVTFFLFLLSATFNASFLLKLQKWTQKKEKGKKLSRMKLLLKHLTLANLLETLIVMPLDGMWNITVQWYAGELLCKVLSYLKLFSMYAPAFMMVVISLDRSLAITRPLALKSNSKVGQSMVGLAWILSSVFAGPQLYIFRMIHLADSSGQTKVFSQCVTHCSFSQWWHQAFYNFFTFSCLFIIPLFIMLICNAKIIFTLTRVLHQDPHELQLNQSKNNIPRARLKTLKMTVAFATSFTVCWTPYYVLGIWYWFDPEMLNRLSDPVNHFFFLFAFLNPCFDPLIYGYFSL
D(2) dopamine receptor (Homo sapiens), sequence (P14416 whole entry, looked up): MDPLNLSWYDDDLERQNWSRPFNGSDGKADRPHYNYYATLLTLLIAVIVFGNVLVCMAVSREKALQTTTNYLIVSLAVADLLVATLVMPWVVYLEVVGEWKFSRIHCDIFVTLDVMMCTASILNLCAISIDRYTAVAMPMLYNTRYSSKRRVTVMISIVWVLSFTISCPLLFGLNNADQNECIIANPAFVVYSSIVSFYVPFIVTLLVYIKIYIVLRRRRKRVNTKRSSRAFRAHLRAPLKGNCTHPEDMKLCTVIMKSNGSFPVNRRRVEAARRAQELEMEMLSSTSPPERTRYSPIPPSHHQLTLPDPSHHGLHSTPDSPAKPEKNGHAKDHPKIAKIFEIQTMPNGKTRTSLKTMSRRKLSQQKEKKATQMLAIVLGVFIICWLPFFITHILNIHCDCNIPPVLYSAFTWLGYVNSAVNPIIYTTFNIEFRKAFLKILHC
Beta-2 adrenergic receptor (Homo sapiens), sequence (P07550 whole entry, looked up): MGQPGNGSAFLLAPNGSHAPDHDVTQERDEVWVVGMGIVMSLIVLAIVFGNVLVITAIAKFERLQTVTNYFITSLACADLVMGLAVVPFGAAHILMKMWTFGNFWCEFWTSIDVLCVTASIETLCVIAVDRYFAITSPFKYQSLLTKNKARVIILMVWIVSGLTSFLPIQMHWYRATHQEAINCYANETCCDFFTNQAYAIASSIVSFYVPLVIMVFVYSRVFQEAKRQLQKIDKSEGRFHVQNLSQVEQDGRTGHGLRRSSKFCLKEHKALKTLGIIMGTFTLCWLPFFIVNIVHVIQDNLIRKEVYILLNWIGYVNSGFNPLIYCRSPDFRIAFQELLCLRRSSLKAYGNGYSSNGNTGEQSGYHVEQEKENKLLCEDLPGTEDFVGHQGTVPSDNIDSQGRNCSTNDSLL
Muscarinic acetylcholine receptor M1 (Homo sapiens), sequence (P11229 whole entry, looked up): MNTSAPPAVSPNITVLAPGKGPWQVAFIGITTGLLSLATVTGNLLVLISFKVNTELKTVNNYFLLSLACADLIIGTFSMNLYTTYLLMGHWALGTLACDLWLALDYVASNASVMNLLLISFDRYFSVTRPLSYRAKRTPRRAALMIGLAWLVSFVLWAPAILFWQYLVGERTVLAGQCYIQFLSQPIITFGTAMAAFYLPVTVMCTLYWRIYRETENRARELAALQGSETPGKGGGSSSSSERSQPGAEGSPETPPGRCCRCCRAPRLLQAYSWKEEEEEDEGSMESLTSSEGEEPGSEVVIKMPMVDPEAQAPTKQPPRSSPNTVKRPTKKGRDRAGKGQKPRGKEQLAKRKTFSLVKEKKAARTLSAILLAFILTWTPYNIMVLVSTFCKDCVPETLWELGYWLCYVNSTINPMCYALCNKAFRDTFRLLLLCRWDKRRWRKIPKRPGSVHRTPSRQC

Brc1c2ccccc2c(Br)c2ccccc12
inactive: activity change, negative = cytotoxicity [1] 9.04% [at 8.39 µM] | activity, positive = activation [2] -5.36% [at 8.39 µM] | activity change [3] -0.0865% [at 5.22 µM, stronger effect = higher value] | activation [4] 0.391% [at 6.97 µM] | activation [5] -0.151% [at 5.23 µM] | activity change, negative = cytotoxicity [6] 1.01% [at 5.99 µM] | activity change, negative = cytotoxicity [7] 12.6% [at 5.99 µM] | activity, negative = inhibition [8] 33.2% [at 5.62 µM] | activation [9] 0.903% [at 7.02 µM] | activity, negative = inhibition [10] -2.59% [at 5.58 µM] | activation [11] -0.0159% [at 6.97 µM] | activation [12] 1.87% [at 8.39 µM] | activity change, negative = inhibition [13] 2.05% [at 8.39 µM] | activity change, negative = inhibition [14] -10.4% [at 8.39 µM] | activation [15] 3.4% [at 8.39 µM] | activation [16] 2.55% [at 8.39 µM] | activity change, negative = inhibition [17] -0.559% [at 8.38 µM]

CCCCCCC(C)Nc1ccc(Nc2ccccc2)cc1 (centres undefined)
inactive: Potency [2] | Potency [3] | Potency [4] | Potency [5] | Potency [18] | Potency [8] | Potency [9] | Potency [10] | Potency [11] | Potency [14] | Potency [16]
active: Potency [1] 48.6 µM | Potency [6] 40.8 µM

O=S(=O)(O)c1cc(O)c2ccc(Nc3ccccc3)cc2c1
inactive: Potency [1] | Potency [2] | Potency [3] | Potency [4] | Potency [5] | Potency [6] | Potency [18] | Potency [8] | Potency [9] | Potency [10] | Potency [11] | Potency [12] | Potency [13] | Potency [14] | Potency [16] | Potency [17]

CCC(C)(CCC(C)C)C(=O)[O-].CCC(C)(CCC(C)C)C(=O)[O-].[Zn+2] (centres undefined)
inactive: Potency [1] | Potency [2] | Potency [3] | Potency [4] | Potency [5] | Potency [6] | Potency [18] | Potency [8] | Potency [10] | Potency [11] | Potency [12] | Potency [13] | Potency [16] | Potency [17]

CS(=O)(=O)CCNCc1ccc(-c2ccc3ncnc(Nc4ccc(OCc5cccc(F)c5)c(Cl)c4)c3c2)o1
active: Potency [1] 29.8 µM | Potency [11] 0.012 µM
inactive: Potency [2] | Potency [3] | Potency [4] | Potency [5] | Potency [6] | Potency [18] | Potency [8] | Potency [9] | Potency [10] | Potency [14] | Potency [16]

Cc1ccccc1N=C(N)Nc1ccccc1C
inactive: Potency [1] | Potency [2] | Potency [3] | Potency [4] | Potency [5] | Potency [6] | Potency [18] | Potency [8] | Potency [9] | Potency [11] | Potency [12] | Potency [13] | Potency [14] | Potency [16] | Potency [17]
active: Potency [10] 7.35 µM

C=C(C)C(=O)OCc1ccccc1
inactive: Potency [1] | Potency [2] | Potency [3] | Potency [4] | Potency [5] | Potency [6] | Potency [18] | Potency [8] | Potency [9] | Potency [10] | Potency [11] | Potency [12] | Potency [14] | Potency [15] | Potency [16]
